Here are results for 51 molecules from PubChem BioAssay AID686978 (National Center for Advancing Translational Sciences (NCATS), 2013).

The whole screen tested about 420,000 compounds, of which about 64,000 (15%) were called active. Not shown: some 27% with an inconclusive outcome. A selection follows. Values without a mark were called inactive. Calls follow the shape of the dose curve; as a rule, active = well fitted inhibition curve with a large enough effect; inconclusive = small, poorly fitted or top-dose-only effect; inactive = flat fitted curve, though single readings scatter.
% is scaled to controls: 0 for no effect and ±100 for the full control effect; potency is read from the fitted curve at half-maximal effect.

This assay in a line: qHTS for Inhibitors of human tyrosyl-DNA phosphodiesterase 1 (TDP1): qHTS in cells in absence of CPT. Also: nearly all actives have a fitted effect of over 55% in size. The note with it: DT40 Tdp1-/- hTDP1 cells, no CPT, ATP luminescence, 48 h; activity change, negative = growth inhibition: at 46.2 µM (top of the series). The essentials:
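Chicken DT40 Tdp1-/- cells complemented with human TDP1, screened without camptothecin (DMSO vehicle only), 400 cells/well. Compounds pin-transferred, cells incubated at 37 °C for at least 48 hr. Growth read as ATP-dependent luminescence (CellTiter-Glo, 30 min at RT).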
(In general: In qHTS, concentration-response curves come from the screen itself.)
As for `O=C(/C=C/c1ccco1)NC(=S)Nc1ccccc1Br`, the “activity change, negative = growth inhibition” value was -12.9%. As to `CCOc1c2ccc(C(=O)NCc3ccc(OC(F)(F)F)cc3)cc2nn1C`, the “activity change, negative = growth inhibition” value was -6.96%. Turning to `O=C(NCc1ccco1)C1CCCN1S(=O)(=O)c1ccccc1C(F)(F)F` (stereo unspecified), the “activity change, negative = growth inhibition” value was -18.2%. As for `COc1ccc(Br)cc1/C=N/Nc1ccc(S(=O)(=O)Nc2ccccc2C(=O)O)cc1[N+](=O)[O-]`, the “activity change, negative = growth inhibition” value was -18.5%. In the case of `C[C@H](NS(=O)(=O)c1ccc(Cl)cc1)C(=O)OCC(=O)N1CCOCC1`, the “activity change, negative = growth inhibition” value is 23.5%. As to `Cc1ccc2c(c1)C(O)(CC(=O)c1cccnc1)C(=O)N2` (stereo unspecified), the “activity change, negative = growth inhibition” value was -23.7%.

For the molecule `CC(C)CC(=O)N=C1SC2CS(=O)(=O)CC2N1CCc1ccccc1` (stereo unspecified), the “activity change, negative = growth inhibition” value was -18.7%. On to `Cc1cccc(N2CCN(C(=O)c3cc4c(=O)oc5ccccc5c4s3)CC2C)c1` (stereo unspecified), for which the “activity change, negative = growth inhibition” value was -36.4%.

Take `O=S(=O)(c1ccccc1)N1CCC(c2ccccc2)CC1`: the “activity change, negative = growth inhibition” value is -16.2%. For the molecule `O=C(NCCN1CCOCC1)/C(=C/c1ccc(F)cc1)NC(=O)c1ccccc1`, the “activity change, negative = growth inhibition” value was -11.9%. With `COc1ccccc1Cc1c(-c2ccc(Cl)cc2)nc2c3ccccc3ccn12`, the Potency is 20.6 µM (active).

With `C=CCN(CC=C)S(=O)(=O)c1ccc(C(=O)Nc2nc3c(s2)CCc2ccccc2-3)cc1`, the Potency was 10.3 µM (active).

For the molecule `CSc1ccc(/C=N\NC(=O)CC(=O)NC(C)C)cc1`, the “activity change, negative = growth inhibition” value was -2.5%. Consider `COc1ccc(CCNC(=O)CSCc2ccc(Br)cc2)cc1OC`, for which the “activity change, negative = growth inhibition” value was -20.4%.

On to `O=C(CSc1n[nH]c(-c2cccs2)n1)N1CCCCC1`, for which the “activity change, negative = growth inhibition” value was 1.91%.

With `CC(C)=C(NC(=O)c1ccco1)C(=O)NCCc1nc2ccccc2[nH]1`, the “activity change, negative = growth inhibition” value was -3.68%. On to `CC(=O)Nc1ccc(NC(=O)COC(=O)C2CCC(C(C)(C)C)CC2)cc1` (stereo unspecified), for which the “activity change, negative = growth inhibition” value is -10.4%. Turning to `O=c1[nH]c(-c2cccs2)nc2ccccc12`, the “activity change, negative = growth inhibition” value was -14.4%. Regarding `O=C(c1ccco1)N1CCN(C(=S)Nc2cc(F)cc(F)c2)CC1`, the Potency entry is “inactive”.

Regarding `NC(=O)c1ccc(NC(=O)COC(=O)c2c3c(nc4ccccc24)/C(=C\c2ccc4c(c2)OCO4)CCC3)cc1`, the Potency is 8.2 µM (active). With `CCOC(=O)c1ccccc1NC(=O)CSc1nc2ccccc2c(=O)[nH]1`, the “activity change, negative = growth inhibition” value is -14%. `Cc1cccc(NC(=O)c2ccc3nsnc3c2)c1C`: the “activity change, negative = growth inhibition” value was -27.4%. On to `COC(=O)N(NC(=O)C(O)(C(C)C)C(C)C)c1ccccc1`, for which the “activity change, negative = growth inhibition” value was 3.81%. For the molecule `CC(=O)c1cc(CN2CCC(n3nccc3NC(=O)c3ccccc3Cl)CC2)cs1`, the “activity change, negative = growth inhibition” value is -16.4%.

For the molecule `Nc1cc(=O)c2[nH]cnc2[nH]1`, the “activity change, negative = growth inhibition” value is 3.63%. Still for that read-out and setting: in the case of `CCOC(=O)Nc1ccccc1N1C(=O)c2ccccc2C1=O` it was 7.52%. On the same count and under the same terms, in the case of `COC(=O)c1cn(C(=O)c2ccc(Cl)cc2)c2ccccc12` it was -12.8%; in that of `O=C(CNS(=O)(=O)c1ccc2ccccc2c1)Nc1ccc(F)c(F)c1F`, -28.9%. Turning to `CCOc1ccc(N/C=C/C(=O)c2cc(OC)c(OC)c(OC)c2)cc1`, the Potency was 6.51 µM (active). Regarding `CC(=O)NCC(=O)NC1CCCc2c1cnn2-c1ccccc1F` (stereo unspecified), the “activity change, negative = growth inhibition” value was -0.918%. Turning to `CN1CCN(S(=O)(=O)c2ccc(Nc3ccc(F)cc3)nc2)CC1`, the “activity change, negative = growth inhibition” value was -2.36%. For the molecule `COC(=O)Cc1c(C)c2ccc(OCC(=O)NCc3ccc4c(c3)OCO4)cc2oc1=O`, the “activity change, negative = growth inhibition” value was -22.1%. As to `Cc1ccccc1N/N=C/c1ccc(N2CCOCC2)cc1`, the “activity change, negative = growth inhibition” value is -13.9%. With `C=CCNC(=O)c1ccc2c3n(nc2c1)-c1ccc(C)cc1CO3`, the Potency is 18.4 µM (active).

Consider `COCC(=O)N=Nc1c(O)[nH]c2ccccc12`, for which the “activity change, negative = growth inhibition” value was -18.6%. In the case of `CC12CCC(=O)N1C(C(=O)Nc1ccc(F)c(F)c1F)CS2` (stereo unspecified), the “activity change, negative = growth inhibition” value is -2.89%.

Regarding `Cc1ccc2nc(-c3ccncc3)cc(C(=O)Nc3ccc(OC(F)F)cc3)c2c1`, the Potency is 9.2 µM (active). As for `CC(C)NC(=O)CSc1nnc(COc2ccccc2Cl)o1`, the “activity change, negative = growth inhibition” value was 0.313%. Regarding `CCCCN1C(N)=NC[C@@H]1Cc1ccccc1`, the Potency is 14.6 µM (active). Same read-out and setting: in the case of `COc1ccc(NS(=O)(=O)c2ccc(N3CCN(CCO)CC3)c([N+](=O)[O-])c2)cc1` it was 3.66 µM (active).

For `Cc1ccc(S(=O)(=O)NCCSC(C)(C)C)cc1`, the Potency entry was “inactive”. For the molecule `COCCCN(C(=S)Nc1c(C)cc(C)cc1C)C(C)c1ccncc1` (stereo unspecified), the “activity change, negative = growth inhibition” value was -2.19%.

As to `Cc1sc2ncnc(SCC(=O)Nc3ccc(CN4CCCC4)cc3)c2c1C`, the “activity change, negative = growth inhibition” value was 1.26%. Take `O=C(Nc1ccccc1)OCc1cc(-c2ccc(Cl)cc2)on1`: the “activity change, negative = growth inhibition” value is -8.65%. Take `C#Cc1ccc([C@@H]2C=C(C(=O)O)O[C@H](OCCCCO)C2)cc1`: the “activity change, negative = growth inhibition” value was -15.9%.

For the molecule `CCN1CCN(C2CCCCC2NS(=O)(=O)c2ccc(Cl)cc2)CC1` (stereo unspecified), the “activity change, negative = growth inhibition” value is 4.44%. With `COc1ccccc1NC(=O)CSc1nnc(Cn2nnc(-c3ccccc3)n2)n1-c1ccccc1`, the Potency is 20.6 µM (active). Consider `CC1(C)NC(=O)N(CC(=O)Nc2cc(C(F)(F)F)cc(C(F)(F)F)c2)C1=O`, for which the “activity change, negative = growth inhibition” value was 0.431%. For `COC(=O)Nc1ncc(CN2CCCCC2)s1`, the “activity change, negative = growth inhibition” value was -9.35%. `CN(C(=O)COC(=O)c1nc(Cl)ccc1Cl)C1CCS(=O)(=O)C1` (stereo unspecified): the “activity change, negative = growth inhibition” value was 8.66%. Consider `O=C(NNc1ccccc1Cl)C(O)(c1cccc(C(F)(F)F)c1)c1cccc(C(F)(F)F)c1`, for which the Potency was 16.4 µM (active).
